According to PubChem BioAssay (NCI):
The panel holds about 79,000 compounds, 15% with a hit somewhere; the sample as a whole holds those more often. The source made the active and inactive calls. Rule as the data show it: active = growth inhibition above about 70%; inactive = the rest.

How the values were obtained:
[1] = NCI Yeast Anticancer Drug Screen. Data for the rad50 strain (AID 155);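 also: 0% = growth of vehicle-only cultures of the same strain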; settings: S. cerevisiae rad50 strain growth inhibition, active compounds read high
Outline: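 Relative growth inhibition (compound vs vehicle) was measured in yeast with a defined repair-gene alteration.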

[2] = NCI Yeast Anticancer Drug Screen. Data for the mec2-1 strain (AID 157); settings: S. cerevisiae mec2-1 strain, active compounds read high
Outline: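 Test agents were screened against the mec2-1 yeast strain, with defined DNA repair or cell cycle alteration. Growth was scored as inhibition against vehicle-only controls.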

[3] = NCI Yeast Anticancer Drug Screen. Data for the sgs1 mgt1 strain (AID 161);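 also: 0% = growth of cultures given vehicle only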; settings: S. cerevisiae sgs1 mgt1 strain, active compounds read high
Outline: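 Inhibition of yeast growth, normalised to vehicle-treated controls, is reported for a strain bearing genetic alterations in DNA damage repair.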

[4] = NCI Yeast Anticancer Drug Screen. Data for the cln2 rad14 strain (AID 165);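 also: 0% = growth equal to vehicle treated cultures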; settings: S. cerevisiae cln2 rad14 strain, active compounds read high
Outline: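 Growth of compound-exposed yeast (cln2 rad14 genotype) measured and expressed as inhibition relative to vehicle.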

[5] = NCI Yeast Anticancer Drug Screen. Data for the bub3 strain (AID 167); settings: S. cerevisiae bub3 mutant strain, active compounds read high
Outline: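 Screening used yeast with an engineered genetic alteration affecting cell cycle control. Compound-exposed cultures were compared with vehicle cultures, and reduced growth was taken as inhibition.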

[6] = NCI Yeast Anticancer Drug Screen. Data for the mlh1 rad18 strain (AID 175); settings: S. cerevisiae mlh1 rad18 strain growth inhibition, active compounds read high
Outline: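 In this whole-cell yeast screen, a strain with altered DNA damage repair is challenged with compound, and its growth is measured against matched vehicle-treated controls.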

[7] = at 5.0 µM (retest, dose inferred, filed as 0.5)
[8] = at 50.0 µM (retest, dose inferred, filed as 5.0)

Measured: growth inhibition

ClCc1nc2ccccc2c2ccccc12
inactive: [1]; [7] 15% | [1]; [8] 50% | [2]; [7] 22% | [2]; [8] 26% | [2]; at 50.0 µM 20.8% | [3]; [7] 7% | [3]; [8] 21% | [3]; at 50.0 µM 55.9% | [4]; [7] 10% | [4]; [8] 13% | [4]; at 50.0 µM -28.2% | [5]; [7] 20% | [5]; [8] 67% | [5]; at 50.0 µM 61.1% | [6]; [7] 12% | [6]; [8] 43%
active: [1]; at 50.0 µM 73.8% | [6]; at 50.0 µM 83.5%

CCCCCCCCCCCCCCC(C(=O)O)S(=O)(=O)O (centres undefined)
active: [1]; [8] 85% | [1]; at 50.0 µM 98.9% | [2]; at 50.0 µM 99.7% | [3]; at 50.0 µM 87% | [4]; [8] 70% | [4]; at 50.0 µM 95.7% | [5]; at 50.0 µM 99.6% | [6]; [8] 83% | [6]; at 50.0 µM 99.6%
inactive: [1]; [7] 0% | [2]; [7] -1% | [2]; [8] 58% | [3]; [7] -3% | [3]; [8] 69% | [4]; [7] -2% | [5]; [7] -4% | [5]; [8] 66% | [6]; [7] 0%

COc1cccc2c1C(=O)c1c(O)c3c(c(O)c1C2=O)C[C@@](O)(/C(C)=N/NC(=O)c1ccc(Cl)c(Cl)c1)C[C@@H]3OC1CC(N)C(O)C(C)O1 (some centres undefined)
inactive: [1]; at 50.0 µM 42% | [2]; [7] 25% | [2]; at 50.0 µM 50.4% | [3]; [7] 25% | [3]; at 50.0 µM 44.6% | [4]; [7] 5% | [5]; [7] 43% | [6]; [7] 33% | [6]; at 50.0 µM 52.6%
active: [1]; [7] 89% | [1]; [8] 99% | [2]; [8] 99% | [3]; [8] 99% | [4]; [8] 98% | [4]; at 50.0 µM 72.7% | [5]; [8] 99% | [5]; at 50.0 µM 98.5% | [6]; [8] 99%

CC(=O)CC1CCC(=O)/C=C/C(=O)OC(CC(C)=O)CCC(=O)/C=C/C(=O)O1 (centres undefined)
active: [5]; [8] 82%
inactive: [1]; [7] 20% | [1]; [8] 38% | [1]; at 50.0 µM 16.3% | [2]; [7] 14% | [2]; [8] 47% | [2]; at 50.0 µM -13.5% | [3]; [7] 11% | [3]; [8] 42% | [3]; at 50.0 µM -6.3% | [4]; [7] 5% | [4]; [8] 27% | [4]; at 50.0 µM 23.1% | [5]; [7] 9% | [5]; at 50.0 µM -17.1% | [6]; [7] 17% | [6]; [8] 56% | [6]; at 50.0 µM -81.7%

O=C(Nc1nc2ccc([N+](=O)[O-])cc2s1)C(=O)C(C1OC(=O)c2ccccc21)[N+](=O)[O-] (centres undefined)
active: [1]; at 50.0 µM 88.7% | [2]; at 50.0 µM 87% | [3]; at 50.0 µM 88.9% | [5]; at 50.0 µM 84% | [6]; at 50.0 µM 76%
inactive: [1]; [7] 8% | [1]; [8] 8% | [2]; [7] -7% | [2]; [8] -7% | [3]; [7] 9% | [3]; [8] 9% | [4]; [7] 13% | [4]; [8] 13% | [4]; at 50.0 µM 67.6% | [5]; [7] 4% | [5]; [8] 4% | [6]; [7] 0% | [6]; [8] 0%

O=C(/C=C/c1ccccc1)CCN1CCN(CCC(=O)/C=C/c2ccccc2)CC1
active: [1]; [8] 100% | [1]; at 50.0 µM 99.2% | [2]; [8] 100% | [2]; at 50.0 µM 99.5% | [3]; at 50.0 µM 99.4% | [4]; [7] 88% | [4]; [8] 100% | [4]; at 50.0 µM 99.4% | [5]; [8] 99% | [5]; at 50.0 µM 99.4% | [6]; [7] 78% | [6]; [8] 100% | [6]; at 50.0 µM 99.5%
inactive: [1]; [7] 36% | [2]; [7] 56% | [3]; [7] 40% | [3]; [8] 57% | [5]; [7] 36%

Nc1ccccc1Sc1ccc(F)cc1[N+](=O)[O-]
active: [1]; [8] 85% | [1]; at 50.0 µM 71% | [2]; at 50.0 µM 89.8% | [3]; [8] 76% | [3]; at 50.0 µM 89.1% | [4]; at 50.0 µM 72.3% | [5]; [8] 85% | [5]; at 50.0 µM 88.8% | [6]; [8] 93% | [6]; at 50.0 µM 88.5%
inactive: [1]; [7] -6% | [2]; [7] -19% | [2]; [8] 26% | [3]; [7] 2% | [4]; [7] -6% | [4]; [8] 59% | [5]; [7] -3% | [6]; [7] -4%

COC1OC(COC(=O)c2ccccc2)CC1F (centres undefined)
active: [1]; at 50.0 µM 93.5% | [2]; at 50.0 µM 94.8% | [3]; at 50.0 µM 94% | [4]; at 50.0 µM 91.8% | [5]; at 50.0 µM 93.3% | [6]; at 50.0 µM 92.2%
inactive: [1]; [7] 16% | [1]; [8] -26% | [2]; [7] -8% | [2]; [8] -22% | [3]; [7] -12% | [3]; [8] -13% | [4]; [7] -24% | [4]; [8] -2% | [5]; [7] 19% | [5]; [8] 26% | [6]; [7] 18% | [6]; [8] -54%
